Assay results: PubChem BioAssay AID651550 (National Center for Advancing Translational Sciences (NCATS), 2012)
The campaign covered roughly 360,000 compounds. About 1,100 (0.31%) were called active. This is one part of a sample in which actives are shown more often than they occur. Values without a mark were called inactive. Rule as the data show it: active = activity change below about -80%; inconclusive = mostly about -51% to -80%; inactive = weaker than that.

These compounds were tested against RAC-alpha serine/threonine-protein kinase (Homo sapiens) (UniProt P31749) (assay: HTS Assay for Inhibitors of Akt Phophorylation: Primary Screen). Conditions: Neuro2A IGF-stimulated pAkt S473 HTRF, 20 min; at 50 µM, stronger effect = lower value.
Text: The serine/threonine protein kinase Akt (protein kinase B) regulates various cellular processes, including cell survival, growth, proliferation, migration and differentiation. It has been well established that Akt is activated through two essential steps involving membrane translocation and phosphorylation. Cytosolic Akt is recruited to the plasma membrane via the interaction between the PH domain and membrane PIP3 produced by phosphoinositide-3 kinase (PI3K) upon growth factor receptor stimulation. The membrane-Akt interaction results in conformational changes of Akt, enabling its activation through phosphorylation at T308 in the kinase domain and at S473 in the C-terminal hydrophobic motif by PDK1 and mTOR-rictor complex (mTORC2), respectively. […] These findings indicate that S473 phosphorylation, as an important modulator of Akt activation, may be a valuable drug target for cell growth, survival, proliferation and differentiation. These inhibitors also may have significant therapeutic potential with fewer side effects, especially for the conditions involving hyperactive Akt signaling, such as cancer and Alzheimer's disease.
To this end, a miniaturized assay was developed to be screened against the Molecular Libraries Small Molecule Repository (MLSMR).
NIH Chemical Genomics Center [NCGC]
NIH Molecular Libraries Probe Centers Network [MLPCN]
Assay Submitter (PI): Hee-Yong Kim, National Institute on Alcohol Abuse and Alcoholism
3 uL of Neuro2A cell suspension in DMEM containing 0.5% FBS and […] antibiotics mix was plated in a white solid bottom tissue culture-treated 1536-well plate (Greiner Bio-One, Monroe, NC) at 4,500 cells per well and incubated overnight at 37 deg C. 23 nL/well of compound solutions in DMSO was added with Pintool transfer (Kalypsis, San Diego, CA) at single […] final concentration. Then, the cells were stimulated with 1.5 uL of IGF (6 nM final concentration) and incubated at 37 deg C for 20 min. The reaction was terminated by the addition of 1.5 uL blocking reagent mixed with lysis buffer (1:25 correspondingly) provided with HTRF(R) Phospho Akt (Ser473) kit (Cisbio US, Bedford, MA), with following incubation for 50 min at ambient temperature. The detection HTRF conjugates from the kit were prepared according to the protocol, pre-mixed 1:1 prior to dispensing, and 2 uL/well was added with BioRAPTR FRD dispenser (Beckman Coulter). The assay plates were incubated for 24 hours at ambient temperature, and the HTRF fluorescence was measured using Envision plate reader (PerkinElmer) with excitation at 330nm, emission at 615nm (Eu(3)-Cryptate donor signal) and 665nm (d2 acceptor signal). The ratio of […] was calculated for each well.
% is scaled to controls: 0 for no effect and ±100 for the full control effect.

Compound | activity change
Cc1cc(OCCOc2cccc3cccnc23)c(C)cc1Cl | inactive
Cc1cccc(NC(=O)C2CCCN2S(=O)(=O)c2ccc(F)cc2)c1C (stereo unspecified) | -118% (active)
CN(c1ccc(C(=O)N2CCc3ccccc3C2)cc1)S(C)(=O)=O | -108% (active)
O=C1Nc2ccccc2-n2nnnc2C1N1CCN(c2cccc(C(F)(F)F)n2)CC1 (stereo unspecified) | inactive
CCN(C(=O)CSc1ncnc2c1cnn2-c1ccccc1)C1CCS(=O)(=O)C1 (stereo unspecified) | inactive
O=C(COC(=O)Cc1ccc(Cl)cc1Cl)NCc1ccco1 | inactive
COCc1cc(C)nc(SCC(=O)Nc2cccc(C)c2)c1C#N | inactive
CCCCCc1c(-c2ccc(OC)c(OC)c2)ncn1CCc1ccccc1OC | inactive
Cc1cc(C)cc(NS(=O)(=O)c2ccc(Oc3ncc(C(F)(F)F)cc3Cl)cc2)c1 | -13.6%
CCc1cccc(NC(=S)N(CCN(C)C)C2CCN(C(C)C)CC2)c1 | inactive
CC(=O)Cc1nsc(NC(=O)c2csc3c2CCCC3)n1 | -104% (active)
COc1ccccc1N1CCN(C(=O)CSc2ncnc3c2cnn3-c2ccc(C)c(C)c2)CC1 | inactive
O=C(CCS(=O)(=O)c1cccc2nonc12)NCCc1ccccc1Cl | 2.49%
CC(C)c1nc(SCC(=O)Nc2cccc(C(=O)O)c2)c2c3c(sc2n1)CCCC3 | inactive
CC(=O)C[C@@H]1OC[C@H](CO)N1S(=O)(=O)c1ccc(C)cc1 | inactive
N#Cc1nc(Cc2cccc3ccccc23)oc1NCc1ccc2c(c1)OCO2 | -4.85%
COC(=O)C1(C(=O)OC)C[C@H](c2ccccc2)N(Cc2ccccc2OC)[C@@H]1c1ccccc1 | inactive
Cc1cccc(C(=O)OC(C)CN2CCN(C)CC2)c1 (stereo unspecified) | inactive
O=C(c1ccc2c(c1)N(Cc1ccc(F)cc1)C(=O)c1ccccc1S2(=O)=O)N1CCN(c2ccccn2)CC1 | inactive
C=CCNc1nnc(C)c2ccccc12 | -110% (active)
CCOc1ccc2c(c1)cc(CN(C(=O)CC)C1CCCCC1)c1nnnn12 | 1.69%
O=C1CC2(CCCC2)C(=O)N1CN1CCN(S(=O)(=O)c2ccc(F)cc2F)CC1 | inactive
Cc1nnc(N/N=C/c2ccccn2)[nH]c1=O | inactive
N#Cc1nc(COc2ccc(Cl)cc2)oc1N1CCCC1 | inactive
COc1cccc(N(CC(=O)N2CCc3ccccc3C2)S(C)(=O)=O)c1 | -106% (active)
COC(=O)[C@@]12C[C@@H](CC(=O)NCCCCc3ccccc3)C(=O)N(CCc3ccc(OC)c(OC)c3)C1=CCC(C)(C)C2 | inactive

Compound | activity change
CCOC(=O)C1C(C)C(C(C)(C)C)N(S(=O)(=O)c2ccc(C)cc2)C1c1ccccc1 (stereo unspecified) | inactive
O=C(CN1C(=O)NC2(CCCCCC2)C1=O)NC1CC1 | inactive
O=C(CCCn1c(=O)oc2ccccc21)Nc1cccnc1 | 5.91%
COc1cc(OC)cc(/C(N)=N/O)c1 | inactive
O=C(NC1CCCCC1)C(c1cc2ccccc2o1)n1c(=O)c(-c2ccco2)nc2ccccc21 (stereo unspecified) | inactive
Cc1ccc(C)c(NC(=O)COC(=O)c2nn(C)c(=O)c3ccccc23)c1 | inactive
c1ccc(Nc2nc(-c3ccncc3)cs2)nc1 | -89.8% (active)
NC(=NC(=O)c1ccccc1)C1=C(O)CCC1=O | -110% (active)
N#Cc1nc(Cc2ccccc2)oc1NCCc1ccccc1 | -105% (active)
Cc1ccc2c(c1)N(C(=O)CCC(=O)NCc1cccnc1)CCO2 | inactive
Cc1ccc(S(=O)(=O)N2CC3C(=O)C[C@@H](c4ccccc4Cl)N(S(=O)(=O)c4ccc(C)cc4)C3CC2c2ccccc2)cc1 (stereo partly specified) | inactive
CSc1ccccc1-c1nnc(-c2ccc(Cl)cc2)o1 | -0.409%
O=C1C(=O)N(CCN2CCOCC2)C(c2cccc(Cl)c2)/C1=C(/O)c1ccc2c(c1)OCO2 (stereo unspecified) | inactive
O=C1C=C(c2ccc(Cl)cc2)C(=O)N1Nc1ccccc1 | -112% (active)
CCN(CC)C(=O)CSc1ncnc2c1cnn2-c1ccccc1 | -110% (active)
CC1CCN(c2oc(-c3ccccc3F)nc2C#N)CC1 | inactive
Cc1cccc(NC(=O)Cn2cc(C(=O)c3ccco3)c3ccccc32)c1 | 11.5%
CCOC(=O)NC(=O)CSc1nnc(SCCC(=O)O)s1 | inactive
CCOc1ccccc1NC(=O)CCS(=O)(=O)c1cccc2nsnc12 | inactive
COc1ccc(N2c3ccccc3CN(Cc3ccccc3)[C@@H](C)[C@H]2Cc2ccc(-c3ccccc3)cc2)cc1 | inactive
CC(=O)Nc1ccc(S(=O)(=O)N(C)CC(=O)NCCC2=CCCCC2)cc1 | inactive
Cn1c(=O)c2c(-c3cccc(Br)c3)c(C#N)c(N)nc2n(C)c1=O | inactive
C=CCNc1nnc(SCC(=O)N2CCCCC2)c2ccccc12 | 4.07%
COc1ccc(C(=O)NC2CCN(C(=O)Nc3ccc(F)cc3)CC2)cc1 | inactive
Cc1cccc(NC(=O)COC(=O)CCc2ccccc2)c1C | inactive
Cc1ccc2[nH]c(=O)c(COC(=O)c3ccccn3)cc2c1 | -7.82%

Compound | activity change
CCC(C(=O)NCc1ccccc1)n1c(Cc2cc(F)cc(F)c2)nc2ccccc21 (stereo unspecified) | inactive
CCCCOCCCNC(=O)C[C@@H]1C[C@@]2(C(=O)OCC)CCCC=C2N(CCC2=CCCCC2)C1=O | inactive
COc1ccc(N2C(=O)CCC(C(=O)N(C)C3CCCCC3)C2c2ccc(OC)c(OC)c2)cc1 (stereo unspecified) | inactive
CCOC(=O)CSc1nnc(CNc2ccc(F)cc2)o1 | inactive
O=C(c1ccc2c(c1)C(=O)N(c1ccc(Cl)cc1)C2=O)N1CCN(c2ccccn2)CC1 | -121% (active)
Cc1ccccc1CN1C(=O)CSCC1(C)C(=O)Nc1c(C)cccc1C (stereo unspecified) | inactive
COc1ccc(S(=O)(=O)N[C@@H]2C=C[C@@H](CC(=O)N3CCc4ccccc4C3)O[C@@H]2CO)cc1 | inactive
O=C(Cc1cccs1)Nc1ccc([N+](=O)[O-])cc1 | inactive
O=C(C(=O)N1CCN(c2ccccc2)CC1)c1ccc2c(c1)OCO2 | inactive
COc1ccc(C)cc1NC(=O)CCS(=O)(=O)c1cccc2nonc12 | 16.6%
CC(=O)NS(=O)(=O)c1ccc(NC(=O)/C=C/c2ccccc2Cl)cc1 | inactive
COc1ccccc1P(=O)(c1ccccc1)c1ccccc1NC(C)=O (stereo unspecified) | inactive
O=C(COC(=O)CCC(=O)c1cccs1)NCc1ccco1 | -115% (active)
CC(C)(C)n1c(=O)[nH]c2c(c1=O)CCC2 | -114% (active)
CCOc1ccc(NC(=O)CCS(=O)(=O)c2cccc3nsnc23)cc1 | inactive
CC1CCCCC1NC(=O)CCS(=O)(=O)c1cccc2nonc12 (stereo unspecified) | -123% (active)
Cc1cc(C)cc(NC(=O)N2CCC(NC(=O)c3ccc(F)cc3)CC2)c1 | -96.8% (active)
CSc1nc2c(c(=O)[nH]1)C(c1cccc(Cl)c1Cl)CC(=O)N2 (stereo unspecified) | inactive
O=C(NCc1ccccc1Cl)c1csc2c1CCCCC2 | -106% (active)
O=C(O)CCN1C(=O)CC2(CCCCC2)C1=O | -117% (active)
CCn1cc(C(=O)NC2CCCCCC2)c(=O)c2cc(S(=O)(=O)N3CCCCC3)ccc21 | inactive
COC(=O)C[C@H]1C=C[C@@H](NS(=O)(=O)c2ccc(C)cc2)[C@@H](CO)O1 | inactive
COCCNC(=O)C1C(=O)Nc2ccccc2C(=O)N1c1ccc2c(c1)OCCO2 (stereo unspecified) | inactive
O=C(COC(=O)c1ccccc1O)NCc1ccco1 | inactive
COc1cccc(-c2ccc3c(c2)N(Cc2ccccc2OC)C(=O)C(C)S3)c1 (stereo unspecified) | inactive
c1ccc(COc2nsnc2N2CCOCC2)cc1 | inactive

Compound | activity change
CC(C)c1cc(Cn2c3ccccc3c(=O)n2C(C)Cn2cc(C3CC3)nn2)on1 (stereo unspecified) | inactive
Cc1cccc(C)c1NC(=O)C(c1cccc(F)c1)N1CCN(C)CC1 (stereo unspecified) | inactive
Cc1c(Br)c([N+](=O)[O-])nn1C(C)C(=O)Nc1nccs1 (stereo unspecified) | -109% (active)
Cc1ccc(Cc2nnc(SCC(=O)Nc3ccc(C)cc3C)[nH]c2=O)cc1 | inactive
Cc1ccc(-c2nc(C#N)c(NCCCn3ccnc3)o2)cc1 | inactive
O=C(C[C@H]1CC[C@@H](NC(=O)c2ccncc2)[C@@H](CO)O1)NCC1CC1 | inactive
Cc1ccc(S(=O)(=O)N2C[C@H]3n4c(=O)ccc(=O)n4C[C@H](OC(=O)NC4CCCC4)[C@@]3(O)C2)cc1 | inactive
COc1nc(NCc2ccc(Cl)cc2)nc(OC)n1 | 1.36%
NC(=O)c1c(NC(=O)CSc2nnc(-c3ccco3)n2N)sc2c1CCCC2 | inactive
COCCN1C(=O)c2oc3c(C)cc(C)cc3c(=O)c2C1c1cccc(O)c1 (stereo unspecified) | -117% (active)
CCc1ccccc1N(CC(=O)NCCSCc1ccco1)S(C)(=O)=O | inactive
COc1ccc(C(CNC(=O)CSc2ccccc2)N2CCOCC2)cc1 (stereo unspecified) | inactive
CCOC(=O)C=Cc1ccc(C(=O)OCC)[nH]1 | inactive
COc1ccc(-c2cc3c(c4c2ccn4C)C2CCC3C2)cn1 (stereo unspecified) | inactive
Nc1nnc(SCn2nnc3ccccc3c2=O)s1 | inactive
O=C(NCc1ccccc1)[C@H]1C[C@@H]1[C@H](NP(=O)(c1ccccc1)c1ccccc1)c1ccccc1 | inactive
CC(C)(C)n1nnnc1C(c1ccc2ncccc2c1)N1CCSCC1 (stereo unspecified) | inactive
CCn1cc(C(=O)N2CC(C)CC(C)C2)c(=O)c2cc(S(=O)(=O)N3CCCC3)ccc21 (stereo unspecified) | inactive
CCC(C(=O)Nc1c(C)cccc1C)n1c(-c2cc(C)cs2)nc2ccccc21 (stereo unspecified) | inactive
O=C(O)CCSc1nnc(-c2ccccc2)n1-c1ccccc1 | -109% (active)
Cc1ccccc1NC(=O)CSC(=O)c1ccccc1 | inactive
O=C(NCc1ccccc1)C(c1ccc(F)cc1)N1CCN(C(=O)C2CCCO2)CC1 (stereo unspecified) | inactive
COC(=O)[C@@]12C[C@@H](CC(=O)N3CCC(c4ccccc4)CC3)C(=O)N(Cc3ccccc3)C1=CCC(C)(C)C2 | inactive
